The panel holds about 79,000 compounds, 15% with a hit somewhere; the sample as a whole holds those more often. A number with no mark means an inactive call. Active and inactive are the calls of the source. No stated cut-off is given here; in the data, active means growth inhibition above about 70%; inactive means the rest.

The nature of test [1]: NCI Yeast Anticancer Drug Screen. Data for the rad50 strain (AID 155).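 Further: 0% = growth of vehicle-only cultures of the same strain.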 The following applies: S. cerevisiae rad50 strain growth inhibition, stronger effect = higher value. The method, boiled down: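 Cells are treated with compound, grown, and their growth is then scored against vehicle-only cultures of the same repair-deficient yeast strain.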
Test [2] in a line: NCI Yeast Anticancer Drug Screen. Data for the mec2-1 strain (AID 157). The note with it: S. cerevisiae mec2-1 strain, stronger effect = higher value. The method, boiled down:
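Compounds were applied to mec2-1 yeast cells. Their growth was then compared with that of vehicle-treated cultures to give growth inhibition.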

A short description of test [3]: NCI Yeast Anticancer Drug Screen. Data for the sgs1 mgt1 strain (AID 161).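 Further: 0% = growth of cultures given vehicle only.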 The note with it: S. cerevisiae sgs1 mgt1 strain, stronger effect = higher value. The method in brief:
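Percent growth inhibition was derived by comparing compound-exposed mutant yeast with vehicle-exposed cultures. The strain carries alterations in DNA damage repair.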

The nature of test [4]: NCI Yeast Anticancer Drug Screen. Data for the cln2 rad14 strain (AID 165).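 Further: 0% = growth equal to vehicle treated cultures.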 The note with it: S. cerevisiae cln2 rad14 strain, stronger effect = higher value. The method in brief: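 Strain: cln2 rad14 yeast, altered in cell cycle control and DNA damage repair. Read-out: growth inhibition vs vehicle.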
Test [5] is described as follows: NCI Yeast Anticancer Drug Screen. Data for the bub3 strain (AID 167). The note with it: S. cerevisiae bub3 mutant strain, stronger effect = higher value. The method in brief: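 Part of a panel of yeast mutants defective in DNA damage repair or cell cycle regulation. Each strain is grown with compound, and inhibition is calculated relative to solvent-treated cultures.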
The nature of test [6]: NCI Yeast Anticancer Drug Screen. Data for the mlh1 rad18 strain (AID 175). The following applies: S. cerevisiae mlh1 rad18 strain growth inhibition, stronger effect = higher value. The method, boiled down:
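A repair-deficient yeast strain is exposed to test compound, and growth is scored relative to vehicle-treated controls.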

[7] abbreviates: at 5.0 µM (retest, dose inferred, filed as 0.5).
[8] abbreviates: at 50.0 µM (retest, dose inferred, filed as 5.0).

`COc1cc(OC)c(/C=C(\C)[N+](=O)[O-])cc1Br`: the growth inhibition was 1% in test [1] (setting [7]); 1% in test [1] (setting [8]); 96.5% (active) in test [1] (at 50.0 µM); 3% in test [2] (setting [7]); 3% in test [2] (setting [8]); 84.9% (active) in test [2] (at 50.0 µM). In addition, the growth inhibition in test [3] (setting [7]) was 2%; in test [3] (setting [8]), -16%; in test [3] (at 50.0 µM) it was 88% (active); in test [4] (setting [7]) it was 3%; in test [4] (setting [8]), 0%; in test [4] (at 50.0 µM) it was 66.2%. Further, the growth inhibition in test [5] (setting [7]) was -1%; in test [5] (setting [8]), 0%; in test [5] (at 50.0 µM) it was 92.2% (active); in test [6] (setting [7]), 2%; in test [6] (setting [8]), 1%; in test [6] (at 50.0 µM) it was 98.7% (active).
For `COC(C)(C)[CH]([Hg][Cl])n1ccccc1=O` (configuration not stated), the growth inhibition was 99% (active) in test [1] (setting [7]); 99% (active) in test [1] (setting [8]); 99.3% (active) in test [1] (at 50.0 µM); 99% (active) in test [2] (setting [7]); 100% (active) in test [2] (setting [8]); 99.4% (active) in test [2] (at 50.0 µM). For the same compound, the growth inhibition is 99% (active) in test [3] (setting [7]); 99% (active) in test [3] (setting [8]); 99.3% (active) in test [3] (at 50.0 µM); 98% (active) in test [4] (setting [7]); 99% (active) in test [4] (setting [8]); 99.2% (active) in test [4] (at 50.0 µM). The growth inhibition in test [5] (setting [7]) is 99% (active); in test [5] (setting [8]) it was 99% (active); in test [5] (at 50.0 µM), 99.1% (active); in test [6] (setting [7]) it was 98% (active); in test [6] (setting [8]) it was 98% (active); in test [6] (at 50.0 µM) it was 99.3% (active).
`CC(C)NC1CC2CCCCC2CC1c1ccccc1` (configuration not stated): the growth inhibition in test [1] (setting [7]) is 1%; in test [1] (setting [8]), 51%; in test [1] (at 50.0 µM), 79.8% (active); in test [2] (setting [7]), 4%; in test [2] (setting [8]) it was 25%; in test [2] (at 50.0 µM) it was 83.3% (active). Also, the growth inhibition is 10% in test [3] (setting [7]); 68% in test [3] (setting [8]); 90.9% (active) in test [3] (at 50.0 µM); 3% in test [4] (setting [7]); 57% in test [4] (setting [8]); 82.3% (active) in test [4] (at 50.0 µM). The growth inhibition in test [5] (setting [7]) was 17%; in test [5] (setting [8]), 53%; in test [5] (at 50.0 µM), 82.4% (active); in test [6] (setting [7]) it was 20%; in test [6] (setting [8]), 74% (active); in test [6] (at 50.0 µM), 88.8% (active).
As for `COC(=O)[C@]1(C)CCC[C@]2(C)[C@H]3CC4OO[C@@]3(CC[C@H]21)[C@H]1O[C@@]41C(C)C`, the growth inhibition was 98% (active) in test [1] (setting [7]); 99% (active) in test [1] (setting [8]); 92.5% (active) in test [1] (at 50.0 µM); 99% (active) in test [2] (setting [7]); 99% (active) in test [2] (setting [8]); 93.4% (active) in test [2] (at 50.0 µM). For the same compound, the growth inhibition is 99% (active) in test [3] (setting [7]); 100% (active) in test [3] (setting [8]); 93.7% (active) in test [3] (at 50.0 µM); 92% (active) in test [4] (setting [7]); 99% (active) in test [4] (setting [8]); 92.2% (active) in test [4] (at 50.0 µM). The growth inhibition is 98% (active) in test [5] (setting [7]); 99% (active) in test [5] (setting [8]); 91.8% (active) in test [5] (at 50.0 µM); 98% (active) in test [6] (setting [7]); 99% (active) in test [6] (setting [8]); 92.3% (active) in test [6] (at 50.0 µM).
For `Nc1ccc(C(=O)O)c(C(=O)O)c1.[Cl][Sn]([Cl])([Cl])[Cl]`, the growth inhibition in test [1] (setting [7]) was 3%; in test [1] (setting [8]), -9%; in test [1] (at 50.0 µM), 48%; in test [2] (setting [7]) it was 3%; in test [2] (setting [8]), 46%; in test [2] (at 50.0 µM) it was 59.6%. The growth inhibition in test [3] (setting [7]) is 8%; in test [3] (setting [8]), 36%; in test [3] (at 50.0 µM), 53.7%; in test [4] (setting [7]) it was -4%; in test [4] (setting [8]) it was -21%; in test [4] (at 50.0 µM) it was 76.1% (active). Besides, the growth inhibition is 1% in test [5] (setting [7]); -2% in test [5] (setting [8]); 80.8% (active) in test [5] (at 50.0 µM); -3% in test [6] (setting [7]); 20% in test [6] (setting [8]); 40.4% in test [6] (at 50.0 µM).
For the compound `C(#C[PH+](c1ccccc1)c1ccccc1)c1ccccc1.C(#C[PH+](c1ccccc1)c1ccccc1)c1ccccc1.C(#C[PH+](c1ccccc1)c1ccccc1)c1ccccc1.[C-]#[O+].[C-]#[O+].[C-]#[O+].[Cr]`, the growth inhibition in test [1] (setting [7]) is 29%; in test [1] (setting [8]), 35%; in test [1] (at 50.0 µM) it was 83.2% (active); in test [2] (setting [7]) it was 31%; in test [2] (setting [8]), 27%; in test [2] (at 50.0 µM), 87% (active). The growth inhibition in test [3] (setting [7]) is 14%; in test [3] (setting [8]), 17%; in test [3] (at 50.0 µM), 86.8% (active); in test [4] (setting [7]), 31%; in test [4] (setting [8]) it was 39%; in test [4] (at 50.0 µM), 84.5% (active). The growth inhibition was 44% in test [5] (setting [7]); 39% in test [5] (setting [8]); 88.2% (active) in test [5] (at 50.0 µM); 0% in test [6] (setting [7]); 37% in test [6] (setting [8]); 82.5% (active) in test [6] (at 50.0 µM).
Regarding `CCN1C(C)N1P(=S)(OC1CC(C)(C)N(O)C(C)(C)C1)OC1CC(C)(C)N(O)C(C)(C)C1` (configuration not stated), the growth inhibition in test [1] (setting [7]) is -2%; in test [1] (setting [8]), 3%; in test [1] (at 50.0 µM), 45.9%; in test [2] (setting [7]) it was -6%; in test [2] (setting [8]), 6%; in test [2] (at 50.0 µM) it was 91.3% (active). The growth inhibition was -3% in test [3] (setting [7]); 1% in test [3] (setting [8]); 32.2% in test [3] (at 50.0 µM); -3% in test [4] (setting [7]); 4% in test [4] (setting [8]); 90.3% (active) in test [4] (at 50.0 µM). For the same compound, the growth inhibition in test [5] (setting [7]) was -5%; in test [5] (setting [8]), 5%; in test [5] (at 50.0 µM), 98.1% (active); in test [6] (setting [7]), -5%; in test [6] (setting [8]), 12%; in test [6] (at 50.0 µM) it was 14.6%.
For `N#CC1CC[CH-]CC1.[Cl-].[Cl-].[Cl-].[Cl-].[Cl-].[Sb+5].c1ccncc1`, the growth inhibition in test [1] (setting [7]) was -1%; in test [1] (setting [8]), 98% (active); in test [1] (at 50.0 µM), 99.1% (active); in test [2] (setting [7]), 3%; in test [2] (setting [8]), 100% (active); in test [2] (at 50.0 µM), 96.3% (active). Moreover, the growth inhibition in test [3] (setting [7]) is 5%; in test [3] (setting [8]), 99% (active); in test [3] (at 50.0 µM), 99.3% (active); in test [4] (setting [7]), 11%; in test [4] (setting [8]), 99% (active); in test [4] (at 50.0 µM), 99.3% (active). Moreover, the growth inhibition in test [5] (setting [7]) was -1%; in test [5] (setting [8]), 99% (active); in test [5] (at 50.0 µM), 90.5% (active); in test [6] (setting [7]), 3%; in test [6] (setting [8]), 99% (active); in test [6] (at 50.0 µM), 98.5% (active).
`Oc1c(Cl)c(Cl)c(O)c(Cl)c1Cl`: the growth inhibition in test [1] (setting [7]) was 65%; in test [1] (setting [8]), 97% (active); in test [1] (at 50.0 µM), 99.2% (active); in test [2] (setting [7]) it was 35%; in test [2] (setting [8]), 99% (active); in test [2] (at 50.0 µM) it was 99.3% (active). In addition, the growth inhibition is 37% in test [3] (setting [7]); 99% (active) in test [3] (setting [8]); 99.1% (active) in test [3] (at 50.0 µM); -2% in test [4] (setting [7]); 80% (active) in test [4] (setting [8]); 95.7% (active) in test [4] (at 50.0 µM). The growth inhibition was 64% in test [5] (setting [7]); 97% (active) in test [5] (setting [8]); 99.1% (active) in test [5] (at 50.0 µM); 47% in test [6] (setting [7]); 98% (active) in test [6] (setting [8]); 98.8% (active) in test [6] (at 50.0 µM).

Source of the values: PubChem BioAssay (NCI).
